Compound activity as filed in PubChem BioAssay.
Compounds with a hit are over-represented: about 19% of the library has one in this group of screens.
HT1080-NT tox: kills 2HG-producing HT-1080-NT fibrosarcoma cells. HT-1080-NT fibrosarcoma viability, CellTiter-Glo ATP luminescence, 48 h. Potency, µM (series often up to 46.1 µM), without a hit: top-dose activity, negative = less viability, actives largely listed as cytotoxic. 360,000 tested, 1.6% active;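 note: NT is the 2HG producing partner of a matched IDH1 knockdown line; 0% = DMSO-treated cells and -100% = media-only wells without cells; nearly all actives have a fitted effect of over 55% in size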
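Viability by CellTiter-Glo luminescence after 48 h compound exposure at 37C of HT-1080-NT cells (750/well, RPMI, 5% FBS). % activity scaled between DMSO wells and medium-only wells, then curve-fitted and categorized by curve class.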
KB-3-1 tox: KB-3-1 parental cell cytotoxicity; AID 1347075; Potency, µM (doses to about 46.1 µM), actives largely listed as cytotoxic; 400,000 tested, 1.4% active; KB-3-1 viability, CellTiter-Glo ATP luminescence, 72 h; note: nearly all actives have a fitted effect of over 60% in size
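KB-3-1 cells, DMEM (no phenol red) + 10% FBS; compound by pin transfer, 72 h, 37 °C. Readout: CellTiter-Glo luminescence after 10 min. Data normalized, curve-fitted.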
DT40 TDP1 CPT: DT40-hTDP1 cell growth loss with CPT; chicken DT40 Tdp1-/-;hTDP1 cells + 20 nM CPT, ATP luminescence, 48 h; Potency, µM (highest dose often 46.2 µM), for the others: at the top dose activity change, negative = growth inhibition, most hits filed as inhibitors; 420,000 tested, 12% active; note: nearly all actives have a fitted effect of over 55% in size
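Cell growth measured by CellTiter-Glo luminescence after a minimum 48 h, 37 C compound exposure with 20 nM CPT in Tdp1-knockout DT40 cells stably expressing hTDP1, seeded 400/well; qHTS titration format.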
TDP1 cell noCPT: qHTS for Inhibitors of human tyrosyl-DNA phosphodiesterase 1 (TDP1): qHTS in cells in absence of CPT; DT40 Tdp1-/- hTDP1 cells, no CPT, ATP luminescence, 48 h; Potency, µM (doses to about 46.2 µM), inactives show top-dose activity change, negative = growth inhibition, usual class: inhibitors; 420,000 tested, 15% active; AID 686978, 2013; note: nearly all actives have a fitted effect of over 55% in size
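A cellular qHTS used chicken DT40 cells lacking endogenous Tdp1 but carrying stably transfected human TDP1. Compounds were applied without camptothecin, and cell growth kinetics were judged by ATP-dependent luminescence after ≥48 hr.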
KB-V1 cytotox: KB-V1 MDR subline cytotoxicity | 400,000 tested, 3.4% active | KB-V1 MDR cells viability, CellTiter-Glo, 72 h | Potency, µM (highest dose often 46.1 µM), hits mostly cytotoxic | AID 1347076; note: nearly all actives have a fitted effect of over 60% in size
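KB-V1 MDR subline cells in DMEM (phenol-red free, 10% FBS) exposed to compounds in qHTS concentration series for 72 h at 37 degrees C. Viability read by CellTiter-Glo luminescence; concentration-effect curves fitted after normalization and correction.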
HT1080 IDH1KD tx: kills HT-1080 cells with IDH1 knockdown | HT-1080 IDH1 knockdown viability, ATP luminescence, 48 h | Potency, µM (series often up to 46.1 µM), for the others: top-dose activity, negative = toxicity, most hits filed as cytotoxic | 360,000 tested, 2% active;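 note: 0% = DMSO wells and -100% = cell-free medium wells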
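Knockdown cells (IDH1KD HT-1080) received compounds 2 h after plating at 750 cells/well and were kept 48 h at 37 °C in 5% FBS RPMI. A CellTiter-Glo luminescence read gave % activity for curve fitting.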
* = called active by the depositor; i = inactive; ? = inconclusive; . = not tested or not shown. Calls come from the whole dose curve; as a rule, active = well fitted curve in the direction sought with a large enough effect; inconclusive = small, poorly fitted or top-dose-only effect, or another doubt; inactive = no such curve, though single readings can be large; an effect the other way counts as inactive or inconclusive. Unless noted, % is set by controls: 0 for no effect and ±100 for the full control effect; potency is the fitted concentration of half-maximal effect.

SMILES	HT1080-NT tox	KB-3-1 tox	DT40 TDP1 CPT	TDP1 cell noCPT	KB-V1 cytotox	HT1080 IDH1KD tx
CC(=O)Nc1cccc(-c2ccnc3c2CC(C)(C(=O)Nc2ccc(Cl)cc2)O3)c1 (centres undefined)	9.2µM*	2.3µM*	1.6µM*	4.1µM*	?	4.1µM*
O=S(=O)(c1ccc(Cl)cc1Br)N1CCCCC1	0%	?	-6%	-2%	18µM*	-29%
c1ccc(N2CCN(c3nc4cc5c(cc4s3)OCCO5)CC2)cc1	6%	?	?	-20%	2.6µM*	2%
CCN1C(=NCCCOC(C)C)N[C@@H](CCc2ccccc2)[C@H](C(=O)NCCCOC(C)C)[C@H]1C	-21%	?	1.8µM*	1.6µM*	i	-17%
CCc1c(C)nc2nncn2c1NCc1ccc(OC)cc1	.	.	16µM*	18µM*	.	.
CN(C)c1ccc(-c2ccc3ncnc(N(C)C)c3c2)cc1	.	.	0.46µM*	0.37µM*	.	.
C=CCC1CCCC(=O)N2CC[C@H](O)C12 (some centres undefined)	-3%	i	-23%	-17%	i	-3%
CCc1ccc(Cc2cnc(NC(=O)c3ccc4c(c3)CC(c3ccccc3)OC4=O)s2)cc1 (centres undefined)	.	i	?	18µM*	i	.
COc1ccccc1Cc1c(-c2cccc(Cl)c2)nc2ccc(Br)cn12	-2%	i	23µM*	21µM*	i	-5%
COC(=O)C1=CN(Cc2ccc(C)cc2)C=C(C(=O)OC)C1c1cc(OC)c(OC)c(OC)c1	-2%	i	16µM*	?	i	-12%
COc1ccc(OC)c(-c2cc(C(=O)NCCc3ccccc3)c3c(-c4ccc(C)cc4)[nH]nc3n2)c1	.	i	23µM*	13µM*	i	.
COc1ccc(CNc2ncnc3ccc(-c4cccc(C#N)c4)cc23)c(OC)c1	.	.	?	26µM*	.	.
O=C(Nc1ccc(N2CCCC2)cc1)c1cccc(Cl)c1Cl	-15%	?	?	16µM*	?	-15%
O=C(Cn1c(-c2cscn2)nc2ccccc21)Nc1ccc2ccccc2c1	?	i	14µM*	?	?	?
Cc1ccc(NC(=O)CCN2C(=O)C3CCCCC3C2=O)cc1[N+](=O)[O-] (centres undefined)	-2%	i	1%	-19%	i	-8%
CCn1c(=O)c2cc(C(=O)NC(C)C)sc2c2ccccc21	4%	?	?	?	i	10%
Cc1nc2c(C)cccc2cc1C(=O)N/N=C/c1cccnc1	-18%	i	5.2µM*	6.5µM*	i	?
C=CCNC(=O)COC(=O)c1cccnc1Nc1ccccc1F	14%	?	0%	-19%	i	6%
Brc1cccc(-c2cnn3c(-c4ccccc4)cc(-c4ccccc4)nc23)c1	.	i	-17%	-9%	i	.
CCc1ccc(-c2nn(CC(=O)NC3CCCC3)c3c2cnc2ccc(F)cc23)cc1	.	i	-22%	-15%	i	.
O=[N+]([O-])c1ccccc1-c1ccc(/C=N/n2cnnc2)o1	5%	i	-15%	-13%	?	-21%
CSc1nc2[nH]c3c(c2c2ncnn12)CCCC3	-3%	i	15µM*	?	i	-10%
CCOC(=O)c1sc2nc3c(SCC(=O)O)cc(C(=O)c4cc(F)ccc4O)cn3c(=O)c2c1C	2%	i	-10%	-12%	i	-2%
CCN(CC(=O)Nc1ccc2c(c1)OCCO2)CC(=O)Nc1ccc(C)c(S(=O)(=O)N(C)C)c1	9%	i	-6%	?	i	0%
CCC(=O)NCC(c1cccs1)S(=O)(=O)c1ccc(C)cc1 (centres undefined)	11%	i	-21%	13%	i	9%
COCC(=O)N1CCC2(CC1)CCN(c1ccccc1)CC2	.	.	-4%	-10%	.	.
